PubChem BioAssay (Tox21)
“And” between values parts separate entries of the source, which are not always exact repeats. Equal entries are not always repeated. Inconclusive results are not listed. The source holds several records for some structures; these can differ, active in one and inactive in another. The source made the active and inactive calls. Unless noted, calls come from the whole dose curve; as a rule, active = well fitted curve in the direction sought with a large enough effect in the repeat runs; inconclusive = weak or mixed curves; inactive = no such curve, though single readings can be large; an effect the other way counts as inactive or inconclusive.

Experiments:
[1] = qHTS assay to identify aromatase inhibitors - cell viability counter screen (AID 743084);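 note: cells stimulated with testosterone during compound exposure; nearly all actives have a fitted effect of over 55% in size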; note: potency is the fitted concentration of half-maximal effect
[2] = qHTS assay to identify small molecule that activate the aryl hydrocarbon receptor (AhR) signaling pathway - cell viability counter screen (AID 743086); note: nearly all actives have a fitted effect of over 45% in size; note: potency is the fitted concentration of half-maximal effect
Method in brief: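 Cytotoxicity counter screen: CellTiter-Fluor signal (30 min, 37 C) in 4000 HepG2 cells/well carrying the DRE-luciferase reporter, following 24 h compound exposure at 37 C.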

[3] = target: Peroxisome proliferator-activated receptor gamma (Homo sapiens) (UniProt P37231); test: qHTS assay to identify small molecule agonists of the peroxisome proliferator-activated receptor gamma (PPARg) signaling pathway (AID 743094; active = well fitted activation curve with a large enough effect in the signal ratio in the repeat runs, not every such curve was filed as active; the % refers to the signal ratio)
Sequence of Peroxisome proliferator-activated receptor gamma (Homo sapiens) (P37231 whole entry, looked up): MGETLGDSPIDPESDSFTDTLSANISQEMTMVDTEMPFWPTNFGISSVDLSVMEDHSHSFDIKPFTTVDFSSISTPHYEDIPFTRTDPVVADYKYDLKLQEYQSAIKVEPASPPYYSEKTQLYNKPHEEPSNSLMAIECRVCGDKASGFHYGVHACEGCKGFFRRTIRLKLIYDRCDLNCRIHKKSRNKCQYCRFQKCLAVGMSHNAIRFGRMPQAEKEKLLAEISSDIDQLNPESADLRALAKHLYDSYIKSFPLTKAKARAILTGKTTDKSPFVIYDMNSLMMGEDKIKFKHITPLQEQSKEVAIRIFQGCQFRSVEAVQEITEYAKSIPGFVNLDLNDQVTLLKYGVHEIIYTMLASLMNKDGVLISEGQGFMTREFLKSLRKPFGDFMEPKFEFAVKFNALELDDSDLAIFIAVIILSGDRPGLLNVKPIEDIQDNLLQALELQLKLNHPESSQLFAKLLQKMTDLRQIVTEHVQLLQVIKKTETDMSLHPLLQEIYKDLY
Method in brief: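 Fluorescence-based beta-lactamase readout in HEK293H PPARg UAS-bla cells after 17 h compound exposure (37C) and 1 h B/G FRET substrate incubation at room temperature.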

[4] = qHTS assay to identify small molecule antagonists of the peroxisome proliferator-activated receptor gamma (PPARg) signaling pathway - cell viability counter screen (AID 743194); details: Potency: co-treated with 50 nM rosiglitazone; note: nearly all actives have a fitted effect of over 55% in size
Method in brief: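 Viability was measured as CellTiter-Glo luminescence in GeneBLAzer PPARg UAS-bla HEK293H cells. These cells had been exposed 17 h at 37 C to compounds together with rosiglitazone at 50 nM final, with the beta-lactamase readout taken in the same wells.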

[5] = qHTS assay for small molecule agonists of the antioxidant response element (ARE) signaling pathway (AID 743202; active = well fitted activation curve with a large enough effect in the signal ratio in the repeat runs, not every such curve was filed as active; the % refers to the signal ratio)
Method in brief: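 After 16 hours of compound treatment at 37 C, HepG2 cells with a stably integrated ARE-driven beta-lactamase reporter were loaded 2 hours at room temperature with LiveBLAzer B/G FRET substrate and fluorescence intensity measured.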

[6] = qHTS assay for small molecule agonists of the antioxidant response element (ARE) signaling pathway - cell viability counter screen (AID 743203; calls by dose curve; note: nearly all actives have a fitted effect of over 55% in size; note: potency is the fitted concentration of half-maximal effect)
Method in brief: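 Parallel cytotoxicity read-out for the ARE-bla screen: HepG2 reporter cells, 16 hrs with compounds, then CellTiter-Glo luminescence.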

[7] = qHTS assay for small molecule activators of the heat shock response signaling pathway - cell viability counter screen (AID 743209); note: nearly all actives have a fitted effect of over 50% in size; note: potency is the fitted concentration of half-maximal effect
Method in brief: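 To flag cytotoxic compounds, HSE-bla HeLa cells plated at 1500 cells/well were dosed for 5 h at 37 C, followed by the reporter FRET read and then CellTiter-Glo, with luminescence recorded 30 min after reagent addition.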

[8] = qHTS assay for small molecule activators of the heat shock response signaling pathway (AID 743210; active = well fitted activation curve with a large enough effect in the signal ratio in the repeat runs, with a control signal flat, not every such curve was filed as active; the % refers to the signal ratio; note: series mostly up to about 63 µM)
Method in brief: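 Compound exposure lasted 5 h at 37 C in HeLa cells carrying a heat-shock-element-driven beta-lactamase reporter. Read-out: fluorescence intensity after 2.5 h room-temperature loading with LiveBLAzer B/G FRET substrate.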

[9] = target: Aryl hydrocarbon receptor (Homo sapiens) (UniProt P35869); test: qHTS assay to identify small molecule that activate the aryl hydrocarbon receptor (AhR) signaling pathway (AID 743085);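 note: HG2L7.5c1 human HepG2 liver cells with stably integrated DRE-driven firefly reporter; series mostly up to about 70 µM; nearly all actives have a fitted effect of over 15% in size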
Sequence of Aryl hydrocarbon receptor (Homo sapiens) (P35869 whole entry, looked up): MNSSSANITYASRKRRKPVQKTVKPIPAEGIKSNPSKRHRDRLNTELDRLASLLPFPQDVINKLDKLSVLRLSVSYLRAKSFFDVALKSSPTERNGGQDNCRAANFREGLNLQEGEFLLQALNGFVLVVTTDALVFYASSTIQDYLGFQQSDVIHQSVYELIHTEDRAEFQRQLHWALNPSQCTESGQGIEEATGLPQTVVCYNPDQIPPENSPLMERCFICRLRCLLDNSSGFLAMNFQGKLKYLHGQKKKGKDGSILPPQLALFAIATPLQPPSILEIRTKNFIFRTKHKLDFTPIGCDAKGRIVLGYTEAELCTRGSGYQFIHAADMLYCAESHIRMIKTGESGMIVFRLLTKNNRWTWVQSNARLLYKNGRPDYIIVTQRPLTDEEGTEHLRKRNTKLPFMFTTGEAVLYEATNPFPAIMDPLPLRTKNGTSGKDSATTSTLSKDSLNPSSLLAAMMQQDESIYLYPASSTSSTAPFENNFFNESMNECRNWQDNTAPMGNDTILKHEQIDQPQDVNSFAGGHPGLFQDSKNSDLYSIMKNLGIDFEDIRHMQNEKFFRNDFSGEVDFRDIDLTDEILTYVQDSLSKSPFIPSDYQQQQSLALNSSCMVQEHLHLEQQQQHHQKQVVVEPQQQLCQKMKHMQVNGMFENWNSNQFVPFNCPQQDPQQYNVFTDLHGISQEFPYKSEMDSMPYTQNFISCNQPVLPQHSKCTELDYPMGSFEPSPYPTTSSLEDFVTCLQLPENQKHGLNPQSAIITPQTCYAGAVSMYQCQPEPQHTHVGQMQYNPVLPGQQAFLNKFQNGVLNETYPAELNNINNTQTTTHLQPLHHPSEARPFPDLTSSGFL
Method in brief: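 Luminescence read-out: ONE-Glo reagent, 30 min at room temperature, in HG2L7.5c1 HepG2 reporter cells treated 24 h at 37C. Viability was measured beforehand by CellTiter-Fluor fluorescence after 30 min at 37C.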

[10] = target: Peroxisome proliferator-activated receptor gamma (Homo sapiens) (UniProt P37231); test: qHTS assay to identify small molecule antagonists of the peroxisome proliferator-activated receptor gamma (PPARg) signaling pathway (AID 743191; calls by dose curve; note: series mostly up to about 63 µM; nearly all actives have a fitted effect of over 30% in size)
Method in brief: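 Beta-lactamase reporter under UAS control in HEK293H PPARg-bla cells; compound treatment 17 h at 37C. Read-out: fluorescence intensity after 1 h room-temperature incubation with LiveBLAzer B/G FRET substrate.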

Measured: Potency

Cc1nnc(-c2ccccc2)c(=O)n1N
inactive: [1] | [2] | [3] | [4] | [5] | [6] | [7] | [8]

CC(C)(C)CC(C)(C)c1ccc(O)cc1
active: [7] 54.9 µM and 29.8 µM
inactive and 30.6 µM (active): [1]
30.6 µM (active) and inactive: [6]
inactive: [4]

CN1C(=O)CN=C(c2ccccc2)c2cc([N+](=O)[O-])ccc21
inactive: [9] | [2] | [3] | [10] | [4] | [5] | [6] | [7] | [8]

O=C([O-])c1ccccn1.O=C([O-])c1ccccn1.O=C([O-])c1ccccn1.[Cr+3]
inactive: [1] | [2] | [3] | [10] | [4] | [5] | [6] | [7] | [8]

O=C(O)c1ccc(=O)[nH]c1
inactive: [5] | [6] | [7] | [8]

CNC(=O)Oc1cccc(N=CN(C)C)c1
inactive: [1] | [2] | [3] | [4] | [6] | [7]

COc1ccccc1N1CCNCC1
inactive: [1] | [2] | [3] | [10] | [4] | [5] | [6] | [7] | [8]

CC(C)(C)OOC(C)(C)CCC(C)(C)OOC(C)(C)C
inactive: [2] | [4] | [5] | [6] | [7] | [8]

CCOC(C(=O)OCCN(C)C)(c1ccccc1)c1ccccc1
inactive: [10] | [4] | [5] | [6] | [7] | [8]

CCCN(CCOc1c(Cl)cc(Cl)cc1Cl)C(=O)n1ccnc1
inactive: [1] | [2] | [3] | [4] | [7] | [8]

O=C(N/N=C/c1ccc([N+](=O)[O-])o1)c1cc([N+](=O)[O-])cc([N+](=O)[O-])c1O
inactive: [3] | [10] | [4] | [6] | [7] | [8]
active: [2] 29.8 µM

O=S(=O)(Cl)Cl
inactive: [9] | [2] | [3] | [10] | [4] | [5] | [6] | [7] | [8]

CC[N+]1(CCOC(=O)C(O)(c2ccccc2)c2ccccc2)CCCCC1
inactive: [1] | [2] | [3] | [10] | [4] | [6] | [7] | [8]
